Counter-ions that a name gives are not always drawn. ± gives the standard deviation of the averaged measurements.
Columns and labels:
Assay in all cases: growth (OD600 after 10 h); higher = more growth (less inhibition)
[1] = test system: E. coli TESEC Alr+ wild-type control; conditions: compound 0.1 mM; raw OD600 reference: median of DMSO wells 0.241, cell-free background 0.041
Experimental: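 TESEC Mtb Alr E. coli, or the Alr+ wild-type control, in 384-well plates with Prestwick library compounds at 0.1 mM and 1% DMSO, across arabinose induction levels of 1E3 to 1E7 nM. Growth is read as OD600 after 10 h at 37 °C in triplicate biological replicates.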

E. coli TESEC Mtb Asd = conditions: compound 0.1 mM
Experimental: (§1)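 TESEC E. coli strains in which the native enzyme is deleted and replaced by arabinose-inducible Mtb Asd, DapB, CysH or TrpD, each grown in its selective medium. Strains were screened against the Prestwick library at 0.1 mM and 1% DMSO in 384-well format at low and high arabinose induction. Growth is read as OD600 after 10 h in triplicate.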

[2] = test system: E. coli TESEC Alr+ wild-type control; conditions: compound 0.1 mM; raw OD600 reference: median of DMSO wells 0.49, cell-free background 0.052
Experimental: (§2)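 TESEC Mtb Alr E. coli (ΔaraC ΔtolC ΔentC Δalr ΔdadX, arabinose-inducible Mtb Alr) or the Alr+ wild-type control strain, grown in defined M9-fructose medium without D-alanine in 96-well plates with Prestwick library compounds at 0.1 mM and 1% DMSO. Low Alr induction is 0.1 µM arabinose and high induction is 10 mM arabinose.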

E. coli TESEC Mtb Alr = conditions: compound 0.1 mM
Experimental: as §2

E. coli TESEC Mtb DapB = conditions: compound 0.1 mM
Experimental: as §1

[3] = arabinose induction (level): High, raw OD600 reference: median of DMSO wells 0.331, cell-free background 0.041
[4] = arabinose induction (level): Low, raw OD600 reference: median of DMSO wells 0.417, cell-free background 0.041
[5] = arabinose 100 nM, raw OD600 reference: median of DMSO wells 0.413, cell-free background 0.052
[6] = arabinose 10000000 nM, raw OD600 reference: median of DMSO wells […], cell-free background 0.052
[7] = arabinose induction (level): High, raw OD600 reference: median of DMSO wells […], cell-free background 0.041
[8] = arabinose induction (level): Low, raw OD600 reference: median of DMSO wells 0.227, cell-free background 0.041

| Compound | growth [1] | growth (E. coli TESEC Mtb Asd; [3]) | growth (E. coli TESEC Mtb Asd; [4]) | growth [2] | growth (E. coli TESEC Mtb Alr; [5]) | growth (E. coli TESEC Mtb Alr; [6]) | growth (E. coli TESEC Mtb DapB; [7]) | growth (E. coli TESEC Mtb DapB; [8]) |
| --- | --- | --- | --- | --- | --- | --- | --- | --- |
| O=C(CCCN1CCC(O)(c2ccc(Br)cc2)CC1)c1ccc(F)cc1 [Bromperidol] | 0.215 ± 0.0079 | 0.254 ± 0.025 | 0.344 ± 0.092 | 0.381 ± 0.013 | 0.417 ± 0.0095 | 0.306 ± 0.022 |  |  |
| O=C(O)[C@H]1/C(=C/CO)O[C@@H]2CC(=O)N21 [Clavulanate potassium salt] | 0.155 ± 0.0016 | 0.535 ± 0.033 | 0.387 ± 0.062 | 0.04737 ± 0.00042 | 0.0839 ± 0.04 | 0.101 ± 0.017 |  |  |
| Cc1cc(-c2ccccc2)nnc1NCCN1CCOCC1 [Minaprine dihydrochloride] | 0.227 ± 0.0047 | 0.212 ± 0.028 | 0.342 ± 0.074 |  | 0.409 ± 0.0057 | 0.318 ± 0.029 | 0.185 ± 0.0026 | 0.225 ± 0.045 |
| CCCCOc1cc(C(=O)OCCN(CC)CC)ccc1N [Benoxinate hydrochloride] | 0.206 ± 0.0046 | 0.27 ± 0.12 | 0.451 ± 0.059 |  | 0.4124 ± 0.0014 | 0.33 ± 0.011 | 0.183 ± 0.016 | 0.21 ± 0.036 |
| CC(=O)N1CCN(c2ccc(OCC3COC(Cn4ccnc4)(c4ccc(Cl)cc4Cl)O3)cc2)CC1 (stereo not drawn) [Ketoconazole] | 0.05323 ± 0.00038 | 0.0601 ± 0.0054 | 0.0507 ± 0.0015 |  | 0.32 ± 0.041 | 0.0608 ± 0.0022 | 0.0759 ± 0.0062 | 0.0712 ± 0.0069 |
| Cc1cc(C2CCCCC2)n(O)c(=O)c1 [Ciclopirox ethanolamine] | 0.04347 ± 0.00021 | 0.0544 ± 0.0014 | 0.0525 ± 0.0041 | 0.0666 ± 0.0021 | 0.0481 ± 0.00095 | 0.0634 ± 0.0046 |  |  |
| CC(=O)O[C@]1(C(C)=O)CC[C@H]2[C@@H]3C=C(C)C4=CC(=O)CC[C@]4(C)[C@H]3CC[C@@]21C [Megestrol acetate] | 0.206 ± 0.022 | 0.441 ± 0.041 | 0.46 ± 0.026 |  | 0.291 ± 0.12 | 0.302 ± 0.041 | 0.2058 ± 0.0013 | 0.248 ± 0.034 |
| O=P(O)(O)C(Cl)(Cl)P(=O)(O)O [Clodronate] | 0.248 ± 0.0073 | 0.336 ± 0.042 | 0.403 ± 0.025 |  | 0.411 ± 0.0072 | 0.303 ± 0.0027 | 0.223 ± 0.024 | 0.212 ± 0.024 |
| Cc1ccc2c(c1)c1c3n2CCNC3CCC1 (stereo not drawn) [Pirlindole mesylate] | 0.215 ± 0.0049 | 0.177 ± 0.0082 | 0.259 ± 0.028 |  | 0.397 ± 0.0065 | 0.351 ± 0.011 | 0.18 ± 0.0019 | 0.201 ± 0.024 |
| Nc1cc(-c2ccncc2)c[nH]c1=O [Amrinone] | 0.237 ± 0.0081 | 0.463 ± 0.012 | 0.385 ± 0.074 |  | 0.38 ± 0.043 | 0.362 ± 0.026 | 0.206 ± 0.0051 | 0.271 ± 0.011 |
| Nc1nc(N)nc(-c2cc(Cl)ccc2Cl)n1 [Irsogladine maleate] | 0.238 ± 0.0051 | 0.297 ± 0.072 | 0.406 ± 0.025 | 0.589 ± 0.1 | 0.402 ± 0.0076 | 0.357 ± 0.0079 | 0.197 ± 0.019 | 0.211 ± 0.017 |
| CCCCNc1ccc(C(=O)OCCN(C)C)cc1 | 0.208 ± 0.0034 | 0.266 ± 0.033 | 0.354 ± 0.021 | 0.468 ± 0.0089 | 0.396 ± 0.019 | 0.346 ± 0.018 | 0.174 ± 0.019 | 0.186 ± 0.0082 |
| CNS(=O)(=O)Cc1ccc2[nH]cc(CCN(C)C)c2c1 [Sumatriptan succinate] | 0.226 ± 0.0042 | 0.372 ± 0.026 | 0.503 ± 0.03 |  | 0.417 ± 0.0056 | 0.353 ± 0.0071 | 0.206 ± 0.018 | 0.221 ± 0.028 |
| COc1ccc2cc([C@H](C)C(=O)O)ccc2c1 [Naproxen] | 0.26 ± 0.0081 | 0.247 ± 0.028 | 0.426 ± 0.063 |  | 0.42 ± 0.0057 | 0.293 ± 0.019 | 0.18 ± 0.062 | 0.217 ± 0.027 |
| NC(N)=Nc1nc(CSCC/C(N)=N/S(N)(=O)=O)cs1 [Famotidine] | 0.248 ± 0.0073 | 0.348 ± 0.074 | 0.436 ± 0.038 |  | 0.413 ± 0.0053 | 0.328 ± 0.014 | 0.206 ± 0.043 | 0.203 ± 0.025 |
| CN(C)[C@@H]1C(=O)C(C(N)=O)=C(O)[C@@]2(O)C(=O)C3=C(O)c4c(O)ccc(Cl)c4[C@@H](O)[C@H]3C[C@@H]12 [Demeclocycline hydrochloride] | 0.0424 ± 0.00081 | 0.0573 ± 0.0014 | 0.0773 ± 0.029 |  | 0.0561 ± 0.0037 | 0.05407 ± 0.00042 | 0.0577 ± 0.0035 | 0.0559 ± 0.002 |
| Clc1ccc(CSC(Cn2ccnc2)c2ccc(Cl)cc2Cl)cc1 (stereo not drawn) [Sulconazole nitrate] | 0.0579 ± 0.0028 | 0.0615 ± 0.0029 | 0.0557 ± 0.0015 |  | 0.0787 ± 0.039 | 0.0898 ± 0.0077 | 0.0605 ± 0.00098 | 0.0607 ± 0.0018 |
